“And” between values parts separate entries of the source, which are not always exact repeats. Identical values can stand only once. Compounds without any hit were thinned out: in the full panel of roughly 83,000, 20% have a hit.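 Cells were grown in 96-well plates and exposed to the test compound at a single concentration for 48 hours; results are reported as percent growth, with values below 10 considered active.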 The source made the active and inactive calls.
Tests used:
Test in all cases: NCI-60 one-dose screen, 48 h (100 = growth as untreated, 0 = no growth, -100 = all killed)
Conditions in all cases: 10 µM unless noted
HCT-15 colon = system: HCT-15 colon
HT29 colon = system: HT29 colon
SNB-75 CNS = system: SNB-75 CNS
SNB-19 CNS = system: SNB-19 CNS
U251 CNS = system: U251 CNS
PC-3 prostate = system: PC-3 prostate
SK-MEL-5 melanoma = system: SK-MEL-5 melanoma
UACC-62 melanoma = system: UACC-62 melanoma
LOX IMVI melanoma = system: LOX IMVI melanoma
SK-MEL-28 melanoma = system: SK-MEL-28 melanoma
SK-MEL-2 melanoma = system: SK-MEL-2 melanoma
EKVX NSCLC = system: EKVX NSCLC
SN12C renal = system: SN12C renal
UO-31 renal = system: UO-31 renal
TK-10 renal = system: TK-10 renal
ACHN renal = system: ACHN renal
CAKI-1 renal = system: CAKI-1 renal
A498 renal = system: A498 renal
CCRF-CEM leukemia = system: CCRF-CEM leukemia
MOLT-4 leukemia = system: MOLT-4 leukemia

Row | Compound | growth (HCT-15 colon) | growth (HT29 colon) | growth (SNB-75 CNS) | growth (SNB-19 CNS) | growth (U251 CNS) | growth (PC-3 prostate) | growth (SK-MEL-5 melanoma) | growth (UACC-62 melanoma) | growth (LOX IMVI melanoma) | growth (SK-MEL-28 melanoma) | growth (SK-MEL-2 melanoma) | growth (EKVX NSCLC) | growth (SN12C renal) | growth (UO-31 renal) | growth (TK-10 renal) | growth (ACHN renal) | growth (CAKI-1 renal) | growth (A498 renal) | growth (CCRF-CEM leukemia) | growth (MOLT-4 leukemia)
1 | CC1(C)C(N)=Nc2cc(OCCCN3Cc4ccc(OCCc5cn(CC(=O)N6CCC(CCN7CCCC7)CC6)nn5)cc4C3)c(OCC3CC3)cc21 | 97.2% (inactive) | 74.2% (inactive) | 93.8% (inactive) | 104% (inactive) | 97.7% (inactive) | 84.5% (inactive) | 103% (inactive) | 98.6% (inactive) | 100% (inactive) | 108% (inactive) | 109% (inactive) | 101% (inactive) | 96.1% (inactive) | 90.8% (inactive) | 100% (inactive) | 103% (inactive) | 91.2% (inactive) | 104% (inactive) | 96.2% (inactive) | 99.9% (inactive)
2 | O=C(/C=C\c1ccc(Cl)c(Cl)c1)c1ccccc1 | 65.6% (inactive) and 100% (inactive) | 37.5% (inactive) and 88.8% (inactive) | 98.5% (inactive) and 99.9% (inactive) | 86.9% (inactive) and 98.4% (inactive) | 85.3% (inactive) | 98.8% (inactive) and 87.6% (inactive) | 97.2% (inactive) and 101% (inactive) | 91.7% (inactive) and 95.9% (inactive) | 10.8% (inactive) and 91.5% (inactive) | 102% (inactive) and 108% (inactive) | 119% (inactive) and 109% (inactive) | 89.3% (inactive) | 96.1% (inactive) and 104% (inactive) | 72.2% (inactive) and 84.2% (inactive) | 80.6% (inactive) and 103% (inactive) | 95.2% (inactive) and 105% (inactive) | 96.7% (inactive) and 89.5% (inactive) | 74.1% (inactive) and 77.3% (inactive) | 45.5% (inactive) and 91.1% (inactive) | 77.4% (inactive) and 103% (inactive)
3 | Nc1nc(Nc2ccc(F)cc2)nn1C(=O)c1cc(Cl)ccc1Cl | 69.1% (inactive) | 70.8% (inactive) | 76.7% (inactive) | 65.8% (inactive) | 76.1% (inactive) | 75.6% (inactive) | 87% (inactive) | 60.8% (inactive) | 48.4% (inactive) | 86% (inactive) | 97.3% (inactive) | 99.7% (inactive) | 68% (inactive) | 64.7% (inactive) | 104% (inactive) | 58.9% (inactive) | 51.6% (inactive) | 68.4% (inactive) | 60.4% (inactive) | 75.4% (inactive)
4 | COC(=O)/C=C1/SC(=Nc2ccc([N+](=O)[O-])cc2)N(CCc2c[nH]c3ccccc23)C1=O | 29.9% (inactive) | 51.8% (inactive) | 84.3% (inactive) | 69.2% (inactive) | 46.9% (inactive) | 63.4% (inactive) | 84.9% (inactive) | 51% (inactive) | -9.3% (active) | 76.8% (inactive) | 68.1% (inactive) | 87.2% (inactive) | 58.8% (inactive) | 48.8% (inactive) | 103% (inactive) |  | 73.1% (inactive) | 78.2% (inactive) | 8.51% (active) | -2.1% (active)
5 | O=C(Nc1ncc(Cc2cccc(C(F)(F)F)c2)s1)c1ccc2c(c1)OCCO2 | 8.27% (active) | 4.83% (active) | 25.5% (inactive) | 42.9% (inactive) | 16.7% (inactive) | 28.3% (inactive) | -21.5% (active) | 39.9% (inactive) | 40.8% (inactive) | 73.1% (inactive) | 40.1% (inactive) | 30.7% (inactive) | 35.3% (inactive) | 47.7% (inactive) | 44.9% (inactive) | 29.8% (inactive) | 24.6% (inactive) | -2.08% (active) | 17.8% (inactive) | 9.32% (active)
6 | Cc1ccc(-c2nc3nc(-c4ccc(Br)cc4)nc(N4CCCNCC4)c3o2)cc1 | -84.5% (active) | -85.3% (active) | 96.2% (inactive) | -47.3% (active) | -76.6% (active) | -52% (active) | 92.6% (inactive) | 101% (inactive) | -85.1% (active) | 103% (inactive) | 108% (inactive) | 114% (inactive) | -77.4% (active) | 63.4% (inactive) | 19.9% (inactive) | -95.4% (active) | -50.5% (active) | 80.5% (inactive) | -64.4% (active) | -56.8% (active)
7 | COc1c(F)cc(-n2c(C(=O)N3CC(F)C3)cc3cccnc32)cc1F | 98.6% (inactive) | 104% (inactive) | 82.2% (inactive) | 94.2% (inactive) | 97.7% (inactive) | 95.3% (inactive) | 99% (inactive) | 101% (inactive) | 84.2% (inactive) | 122% (inactive) | 108% (inactive) | 103% (inactive) | 97.6% (inactive) | 74.2% (inactive) | 99% (inactive) | 93.2% (inactive) | 86.3% (inactive) | 107% (inactive) | 99.1% (inactive) | 97.8% (inactive)
8 | CNC(=O)c1cc(Oc2ccc3nc(NC(=O)Nc4ccc(C(F)(F)F)cc4)sc3c2)ccn1 | 54.2% (inactive) | 78.4% (inactive) | 29.1% (inactive) | 79.3% (inactive) | 22.4% (inactive) | 58.8% (inactive) | 56.9% (inactive) | 56% (inactive) | 48.1% (inactive) | 68.9% (inactive) | 92.9% (inactive) | 53.5% (inactive) | 71.1% (inactive) | 65% (inactive) | 55.3% (inactive) | 73.4% (inactive) | 92% (inactive) | 98.8% (inactive) | 68.1% (inactive) | 73.3% (inactive)
9 | CN(C)CC1(C)Cc2ccsc2C1O (stereo not drawn) | 108% (inactive) and 105% (inactive) | 104% (inactive) and 99.1% (inactive) | 110% (inactive) and 101% (inactive) | 108% (inactive) and 106% (inactive) | 112% (inactive) and 103% (inactive) | 98.2% (inactive) and 100% (inactive) | 110% (inactive) and 107% (inactive) | 109% (inactive) and 112% (inactive) | 97.3% (inactive) and 102% (inactive) | 120% (inactive) and 126% (inactive) | 108% (inactive) and 110% (inactive) | 103% (inactive) and 92.3% (inactive) | 110% (inactive) and 111% (inactive) | 94.2% (inactive) and 87.3% (inactive) | 105% (inactive) and 94.1% (inactive) | 99.6% (inactive) and 106% (inactive) | 106% (inactive) and 103% (inactive) | 97.9% (inactive) and 95.5% (inactive) | 94.8% (inactive) | 99.9% (inactive) and 86.4% (inactive)
10 | O=C1C(Nc2ccc(Cl)cc2)=C(I)C(=O)c2ncccc21 | -40.4% (active) | 43.1% (inactive) | 19.4% (inactive) | 69.3% (inactive) | 30.3% (inactive) | 37.1% (inactive) | -39.8% (active) | -7.27% (active) | -68.6% (active) | 39% (inactive) | 70% (inactive) | 62.2% (inactive) | -22.1% (active) | -51% (active) | 47.5% (inactive) |  | -17% (active) | 99.6% (inactive) | 6.74% (active) | -1.19% (active)
11 | O=C1C=CC(=O)N1c1ccc2ccccc2c1 | 56.3% (inactive) and 91.1% (inactive) | -42.9% (active) and 32.6% (inactive) | 88.9% (inactive) and 105% (inactive) | 103% (inactive) and 107% (inactive) | 95.9% (inactive) and 96.5% (inactive) | 91% (inactive) and 90% (inactive) | 106% (inactive) and 102% (inactive) | 98.8% (inactive) and 93.6% (inactive) | 91.6% (inactive) and 77.6% (inactive) | 110% (inactive) and 116% (inactive) | 98.2% (inactive) and 101% (inactive) | 112% (inactive) and 95% (inactive) | 99.3% (inactive) and 91.1% (inactive) | 68.3% (inactive) and 72.8% (inactive) | 96.2% (inactive) and 36.7% (inactive) | 38% (inactive) and 50.3% (inactive) | 53.7% (inactive) and 83% (inactive) | 101% (inactive) | 41.3% (inactive) and 33.4% (inactive) | 49.7% (inactive) and 37.1% (inactive)

From PubChem BioAssay (NCI)
